Data taken from PubChem BioAssay (Tox21).
Results filed as inconclusive are left out. Activity calls are given as the source filed them. Unless noted, the call rests on the fitted dose curve.

Key:
[1] = Nuclear factor erythroid 2-related factor 2/antioxidant responsive element (Nrf2/ARE) small molecule agonists: qHTS cell viability counter screen in human keratinocytes (AID 1919968; active means well fitted curve in the direction sought with a large enough effect in the repeat runs; an effect the other way counts as inactive or inconclusive; further: nearly all actives have a fitted effect of over 55% in size)
How it was run: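 Cytotoxicity was multiplexed with the Nrf2/ARE luciferase assay in the same wells. Stably transfected HaCaT keratinocytes were treated with test compounds for 23 h at 37 C. Cell viability was then measured by CellTiter-Fluor fluorescence.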

[2] = molecular target: Gonadotropin-releasing hormone receptor (Homo sapiens) (UniProt P30968); experiment: Human gonadotropin-releasing hormone receptor (GnRHR) small molecule agonists, calcium flux assay in GnRHR-HEK293 cells (AID 1920063); further: nearly all actives have a fitted effect of over 35% in size
Sequence of Gonadotropin-releasing hormone receptor (Homo sapiens) (P30968 whole entry, looked up): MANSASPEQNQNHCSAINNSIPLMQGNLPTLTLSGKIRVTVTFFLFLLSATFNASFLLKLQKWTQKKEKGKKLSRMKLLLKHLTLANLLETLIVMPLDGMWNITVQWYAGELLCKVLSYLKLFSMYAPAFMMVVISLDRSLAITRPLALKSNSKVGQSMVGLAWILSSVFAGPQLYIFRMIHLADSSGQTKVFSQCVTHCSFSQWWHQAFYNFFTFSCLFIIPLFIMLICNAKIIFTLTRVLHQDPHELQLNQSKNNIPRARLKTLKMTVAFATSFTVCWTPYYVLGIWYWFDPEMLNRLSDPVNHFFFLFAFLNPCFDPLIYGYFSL
How it was run: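 Agonist activity was measured as intracellular calcium flux in HEK293 cells engineered to stably express human GnRHR. After dye loading for 1 hour at 37 C, compounds in DMSO were added and fluorescence was followed for 3 minutes.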

[3] = molecular target: KiSS-1 receptor (Homo sapiens) (UniProt Q969F8); experiment: Human kisspeptin (KISS1R) small molecule agonists, calcium flux assay in KISS1R-HEK293 cells (AID 1920064; active means well fitted curve in the direction sought with a large enough effect in the repeat runs; an effect the other way counts as inactive or inconclusive)
Sequence of KiSS-1 receptor (Homo sapiens) (Q969F8 whole entry, looked up): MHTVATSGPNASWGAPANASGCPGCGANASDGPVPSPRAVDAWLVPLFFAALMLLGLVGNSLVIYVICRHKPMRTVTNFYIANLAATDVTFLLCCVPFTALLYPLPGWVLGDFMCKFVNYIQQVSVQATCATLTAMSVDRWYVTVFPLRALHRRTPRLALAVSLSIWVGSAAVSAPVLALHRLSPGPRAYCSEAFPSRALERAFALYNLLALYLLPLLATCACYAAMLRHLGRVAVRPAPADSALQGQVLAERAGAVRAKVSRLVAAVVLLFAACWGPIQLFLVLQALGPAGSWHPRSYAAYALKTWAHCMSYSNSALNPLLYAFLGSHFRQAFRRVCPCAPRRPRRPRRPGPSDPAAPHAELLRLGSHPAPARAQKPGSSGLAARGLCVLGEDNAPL
How it was run: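 Agonist activity is monitored as intracellular calcium rise in engineered HEK293 cells carrying human KISS1R. Cells are dye-loaded for 1 h at 37 C before compound addition, and fluorescence is recorded for 3 min.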

[4] = p53 small molecule agonists, cell-based qHTS assay with human liver microsomes (AID 1963577);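 further: p53 response element beta-lactamase reporter cells with liver microsomes plus NADPH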
How it was run: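 With metabolic activation: human liver microsomes (0.5 mg/mL final) plus NADPH (0.5 mg/mL final) added alongside compounds to p53RE-bla cells; 16 h 37 C exposure; beta-lactamase read by LiveBLAzer fluorescence.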

[5] = p53 small molecule agonists, cell-based qHTS assay with human liver microsomes: qHTS cell viability counter screen (AID 1963579); further: nearly all actives have a fitted effect of over 45% in size
How it was run: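 Metabolic activation used human liver microsomes and NADPH, both 0.5 mg/mL final, over 16 hours at 37 C on p53RE-bla cells (4,000/well). Cytotoxicity measured by CellTiter-Glo luminescence, 30 min at room temperature.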

[6] = p53 small molecule agonists, cell-based qHTS assay with rat liver microsomes: qHTS cell viability counter screen (AID 1963580); further: nearly all actives have a fitted effect of over 45% in size
How it was run: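 Counter screen for cytotoxicity under metabolic activation: rat liver microsomes and NADPH, 0.5 mg/mL final each, added with compounds to p53RE-bla HCT-116 cells; 16 h at 37 C, then ATP luminescence read.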

[7] = molecular target: 5-hydroxytryptamine receptor 2A (Homo sapiens) (UniProt P28223); experiment: 5-hydroxytryptamine receptor 2A (HTR2A) small molecule antagonists, cell-based qHTS assay (AID 1963586); further: nearly all actives have a fitted effect of over 45% in size
Sequence of 5-hydroxytryptamine receptor 2A (Homo sapiens) (P28223 whole entry, looked up): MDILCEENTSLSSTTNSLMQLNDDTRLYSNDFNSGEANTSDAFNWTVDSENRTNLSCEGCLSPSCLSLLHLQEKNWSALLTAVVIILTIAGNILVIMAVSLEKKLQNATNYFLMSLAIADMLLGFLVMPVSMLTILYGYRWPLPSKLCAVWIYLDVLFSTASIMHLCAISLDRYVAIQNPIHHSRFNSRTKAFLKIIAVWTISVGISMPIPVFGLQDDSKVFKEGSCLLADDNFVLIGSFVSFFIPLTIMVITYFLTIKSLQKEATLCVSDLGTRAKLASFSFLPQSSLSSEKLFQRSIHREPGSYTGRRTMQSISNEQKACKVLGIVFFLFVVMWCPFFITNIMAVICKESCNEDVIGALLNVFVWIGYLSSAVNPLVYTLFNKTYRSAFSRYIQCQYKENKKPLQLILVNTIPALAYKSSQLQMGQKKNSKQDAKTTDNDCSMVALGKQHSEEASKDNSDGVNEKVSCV
How it was run: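 CHO cells stably expressing human HTR2A were plated for 18 h at 37 C, then loaded with calcium dye for 1 h. Compounds were preincubated 5 min at room temperature before DOI (4 nM solution) was added. Kinetic fluorescence was read for 3 min.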

[8] = molecular target: 5-hydroxytryptamine receptor 2A (Homo sapiens) (UniProt P28223); experiment: 5-hydroxytryptamine receptor 2A (HTR2A) small molecule agonists, cell-based qHTS assay (AID 1963587); further: nearly all actives have a fitted effect of over 30% in size
How it was run: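 HTR2A-CHO cells, plated 18 h at 37 C/5% CO2, dye-loaded 1 h at 37 C; compounds in DMSO added by pin tool (agonist mode). Intracellular calcium flux read as kinetic fluorescence on FDSS over 2 min at 1 s intervals.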

[9] = molecular target: Muscarinic acetylcholine receptor M1 (Homo sapiens) (UniProt P11229); experiment: Cholinergic receptor muscarinic 1 (CHRM1) small molecule antagonists, cell-based qHTS assay (AID 1963588); further: nearly all actives have a fitted effect of over 40% in size
Sequence of Muscarinic acetylcholine receptor M1 (Homo sapiens) (P11229 whole entry, looked up): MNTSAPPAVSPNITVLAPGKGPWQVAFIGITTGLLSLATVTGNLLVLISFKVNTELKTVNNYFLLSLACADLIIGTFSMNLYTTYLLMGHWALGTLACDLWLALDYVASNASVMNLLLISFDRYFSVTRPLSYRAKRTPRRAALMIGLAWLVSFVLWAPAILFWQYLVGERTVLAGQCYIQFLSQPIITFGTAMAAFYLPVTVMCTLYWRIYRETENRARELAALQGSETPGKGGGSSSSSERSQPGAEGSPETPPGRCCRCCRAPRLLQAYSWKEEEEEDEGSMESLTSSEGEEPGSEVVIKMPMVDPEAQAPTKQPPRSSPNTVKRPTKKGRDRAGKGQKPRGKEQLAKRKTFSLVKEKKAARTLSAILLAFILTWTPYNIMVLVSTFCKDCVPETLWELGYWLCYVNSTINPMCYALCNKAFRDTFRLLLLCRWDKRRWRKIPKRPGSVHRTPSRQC
How it was run: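 Compounds were tested at 15 concentrations in three independent runs. Dye-loaded CHRM1-CHO cells were exposed 5 min at room temperature before stimulation by acetylcholine added at 50nM. Intracellular calcium was read kinetically on FDSS for 3 min.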

[10] = molecular target: Muscarinic acetylcholine receptor M1 (Homo sapiens) (UniProt P11229); experiment: Cholinergic receptor muscarinic 1 (CHRM1) small molecule agonists, cell-based qHTS assay (AID 1963589); further: nearly all actives have a fitted effect of over 35% in size
How it was run: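 Cells were plated and incubated 18 h at 37 C/5% CO2, loaded with calcium dye for 1 h at 37 C, then treated with compounds in DMSO. Fluorescence was recorded kinetically at 1 sec intervals.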

[11] = molecular target: Beta-2 adrenergic receptor (Homo sapiens) (UniProt P07550); experiment: Adrenergic beta2 receptor (ADRB2) small molecule antagonists, cell-based qHTS assay (AID 1963592); further: series mostly up to about 92 µM; nearly all actives have a fitted effect of over 50% in size
Sequence of Beta-2 adrenergic receptor (Homo sapiens) (P07550 whole entry, looked up): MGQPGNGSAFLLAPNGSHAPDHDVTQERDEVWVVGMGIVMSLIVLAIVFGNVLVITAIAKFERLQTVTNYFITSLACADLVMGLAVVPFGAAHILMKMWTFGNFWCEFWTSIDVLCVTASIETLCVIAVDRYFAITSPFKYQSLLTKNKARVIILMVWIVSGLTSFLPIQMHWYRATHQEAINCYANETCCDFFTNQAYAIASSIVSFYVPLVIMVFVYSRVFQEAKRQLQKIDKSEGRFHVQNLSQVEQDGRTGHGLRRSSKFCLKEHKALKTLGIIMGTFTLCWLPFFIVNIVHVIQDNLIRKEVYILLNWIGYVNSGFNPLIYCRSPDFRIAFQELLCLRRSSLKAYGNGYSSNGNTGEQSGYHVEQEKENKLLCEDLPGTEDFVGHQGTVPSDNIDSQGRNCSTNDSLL
How it was run: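 Assay format: CHO-ADRB2 cells, 18-20hr seeding at 37C/5% CO2, then compound plus 1nM isoproterenol agonist mix for 0.5hr RT. Homogeneous time-resolved fluorescence cAMP detection after 1hr, expressed as 665/615 nm ratio.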

[12] = molecular target: D(2) dopamine receptor (Homo sapiens) (UniProt P14416); experiment: Dopamine D2 receptor (DRD2) small molecule agonists, cell-based qHTS assay (AID 1963594); further: nearly all actives have a fitted effect of over 35% in size
Sequence of D(2) dopamine receptor (Homo sapiens) (P14416 whole entry, looked up): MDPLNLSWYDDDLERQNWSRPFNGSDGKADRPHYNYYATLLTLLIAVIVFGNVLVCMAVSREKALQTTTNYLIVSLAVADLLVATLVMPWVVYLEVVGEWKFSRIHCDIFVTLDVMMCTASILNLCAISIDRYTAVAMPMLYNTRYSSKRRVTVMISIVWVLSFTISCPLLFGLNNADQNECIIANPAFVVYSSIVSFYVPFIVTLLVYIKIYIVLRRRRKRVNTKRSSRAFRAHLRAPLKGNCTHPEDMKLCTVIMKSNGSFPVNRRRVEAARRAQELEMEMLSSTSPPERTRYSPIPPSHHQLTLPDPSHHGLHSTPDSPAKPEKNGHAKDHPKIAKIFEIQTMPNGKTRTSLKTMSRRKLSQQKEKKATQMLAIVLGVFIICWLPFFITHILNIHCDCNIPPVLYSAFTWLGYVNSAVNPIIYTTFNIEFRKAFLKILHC
How it was run: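 HEK293 cells stably expressing DRD2 were cultured 24 h at 37 C, then given Ro20-1724 (0.1 mM final) and compounds for 10 min at room temperature. NKH477 (200nM) was then added for 30 min. cAMP was read by HTRF.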

[13] = molecular target: D(2) dopamine receptor (Homo sapiens) (UniProt P14416); experiment: Dopamine D2 receptor (DRD2) small molecule antagonists, cell-based qHTS assay (AID 1963595; active means well fitted inhibition curve with a large enough effect in the signal ratio in the repeat runs, with a control signal flat; the % refers to the signal ratio)
How it was run: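 Antagonist mode in DRD2-HEK293 cells: after compound addition with 0.1 mM Ro20-1724, cells received quinpirole (12 nM) and NKH477 (200 nM) for 30 min at room temperature; HTRF cAMP read after 1 h detection.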

[14] = G protein-coupled receptor (GPCR) small molecule agonists, calcium flux assay: HEK293 wild type cell line counter screen (AID 1920065)
How it was run: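 Seed cells, incubate 18 h (37 C, 5% CO2); add calcium dye, 1 h at 37 C; pin-transfer compounds, ATP control or DMSO; read fluorescence 480/540 nm each second for 3 min.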

[15] = p53 small molecule agonists, cell-based qHTS assay with rat liver microsomes (AID 1963578)
How it was run: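 Metabolic activation by rat liver microsomes and NADPH, each 0.5 mg/mL final, added right after compounds to p53RE-bla reporter cells (4,000/well, plated 5 h earlier). 16 h at 37 C, then LiveBLAzer substrate for 2 h at room temperature in the dark; fluorescence read-out.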

[16] = p53 small molecule agonists, cell-based qHTS assay: qHTS cell viability counter screen (AID 1963581); further: nearly all actives have a fitted effect of over 45% in size
How it was run: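 Viability was counter-screened in parallel with the p53 agonist reporter by measuring intracellular ATP luminescence in the same HCT-116 p53RE-bla wells after 16 h compound treatment at 37 C.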

[17] = p53 small molecule agonists, cell-based qHTS assay (AID 1963582; active means well fitted activation curve with a large enough effect in the signal ratio in the repeat runs, not every such curve was filed as active; the % refers to the signal ratio)
How it was run: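 Cells carrying a p53-responsive bla reporter are treated with test compounds for 16 h at 37 C; beta-lactamase activity is then detected with LiveBLAzer B/G FRET substrate after 2 h at room temperature.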

[18] = cAMP Responsive Elements (CRE) small molecule agonists, cell-based qHTS assay (AID 1963590)
How it was run: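 Cells carrying a CRE-driven beta-lactamase reporter (HEK 293T) are seeded, incubated overnight (18 h), and treated with test compounds for 3 h at 37 C; reporter activity is then detected with a FRET substrate after 2 h at room temperature.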

[19] = cAMP Responsive Elements (CRE) small molecule antagonists, cell-based qHTS assay (AID 1963591; active means well fitted inhibition curve with a large enough effect in the signal ratio in the repeat runs, not every such curve was filed as active; the % refers to the signal ratio)
How it was run: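 Cells (CRE-bla HEK 293T, DMEM with 10% dialyzed FBS and 25 mM HEPES) are seeded and incubated 18 h. Compounds are added with NKH477 agonist at 0.25 uM final for 3 h, then FRET substrate for 2 h.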

[20] = molecular target: Beta-2 adrenergic receptor (Homo sapiens) (UniProt P07550); experiment: Adrenergic beta2 receptor (ADRB2) small molecule agonists, cell-based qHTS assay (AID 1963593);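 further: CHO cells stably overexpressing human ADRB2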
How it was run: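 CHO cells stably over-expressing ADRB2 were plated overnight at 37C, then dosed with compounds plus a stimulation mix containing 100uM IBMX and 25uM Ro-20-1724 for 0.5hr at room temperature. cAMP was measured by HTRF competition, 1hr.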
On the % scale 0 is the no-effect control and ±100 the full control effect.

O=C(O)CCCCCCCCCCCBr
inactive: Potency [1] | Potency [2] | Potency [3] | Potency [4] | Potency [5] | Potency [6] | Potency [7] | Potency [8] | Potency [9] | Potency [10] | Potency [11] | Potency [12] | Potency [13]

C/C(CC(C)C)=N\O
inactive: Potency [1] | Potency [2] | Potency [14] | Potency [4] | Potency [15] | Potency [5] | Potency [6] | Potency [16] | Potency [17] | Potency [7] | Potency [8] | Potency [9] | Potency [10] | Potency [18] | Potency [19] | Potency [11] | Potency [20] | Potency [12] | Potency [13]

O=C(O)c1ccc(S(=O)(=O)O)cc1C(=O)O
inactive: Potency [1] | Potency [2] | Potency [3] | Potency [14] | Potency [16] | Potency [8] | Potency [9] | Potency [18] | Potency [19] | Potency [11] | Potency [20] | Potency [12] | Potency [13]

O=[N+]([O-])c1ccc(O)c2ncccc12
inactive: Potency [1] | Potency [2] | Potency [3] | Potency [16] | Potency [17] | Potency [7] | Potency [8] | Potency [9] | Potency [10] | Potency [18] | Potency [11] | Potency [20] | Potency [12] | Potency [13]

O=CO
inactive: activity change, negative = cytotoxicity [1] 0.89% [at 8.39 µM] | activity change [2] 0% [at 5.22 µM, stronger effect = higher value] | activation [3] 4.55% [at 6.97 µM] | activation [14] -0.0753% [at 5.23 µM] | activity change, negative = cytotoxicity [16] -6.99% [at 5.99 µM] | activity, negative = inhibition [7] 0.711% [at 5.62 µM] | activation [8] 0.778% [at 7.02 µM] | activity, negative = inhibition [9] 7.62% [at 5.58 µM] | activation [18] 0.47% [at 8.39 µM] | activity change, negative = inhibition [11] 1.71% [at 8.39 µM] | activation [12] 0.218% [at 8.39 µM] | activity change, negative = inhibition [13] -7.6% [at 8.38 µM]

Nc1ccc(C(=O)Nc2ccccc2N)cc1
inactive: Potency [1] | Potency [2] | Potency [3] | Potency [4] | Potency [15] | Potency [6] | Potency [16] | Potency [17] | Potency [7] | Potency [8] | Potency [9] | Potency [10] | Potency [18] | Potency [11] | Potency [13]

Cc1c(N)c(=O)n(-c2ccccc2)n1C
inactive: Potency [1] | Potency [2] | Potency [3] | Potency [14] | Potency [6] | Potency [16] | Potency [8] | Potency [9] | Potency [10] | Potency [18] | Potency [11] | Potency [20] | Potency [13]

NC(=O)Nc1nc2ccccc2[nH]1
inactive: Potency [1] | Potency [2] | Potency [3] | Potency [15] | Potency [5] | Potency [6] | Potency [16] | Potency [17] | Potency [7] | Potency [8] | Potency [9] | Potency [10] | Potency [18] | Potency [19] | Potency [20] | Potency [12] | Potency [13]

CCn1nc(C(=O)O)c(=O)c2cc3c(cc21)OCO3
inactive: Potency [1] | Potency [2] | Potency [3] | Potency [14] | Potency [16] | Potency [17] | Potency [7] | Potency [8] | Potency [9] | Potency [10] | Potency [11] | Potency [12] | Potency [13]
